Sm TGR inh = inhibitors of Schistosoma mansoni thioredoxin glutathione reductase; Q962Y6; purified TGR, DTNB reduction, TNB absorbance 405 nm; Potency, µM (titrated, usually from 114 µM), without a hit: at the top dose activity change, negative = inhibition, actives largely listed as inhibitors; 360,000 compounds, 3% hits; AID 485364; also: % is scaled to controls: 0 for no effect and ±100 for the full control effect; nearly all actives have a fitted effect of over 60% in size
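First, TGR (20 nM dispensed) and NADPH were mixed with compound. Second, a 15 min room-temperature incubation followed. Third, further NADPH and then DTNB were added to start the reaction. Finally, TNB absorbance was monitored kinetically.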
AMA1-RON2 inh = inhibitors of Plasmodium falciparum AMA1-RON2 interaction; AlphaScreen AMA1-biotinylated RON2 peptide binding; Potency, µM (top dose mostly 58.2 µM), without a hit: top-dose activity change, negative = inhibition, most hits filed as inhibitors; 360,000 compounds, 0.2% hits; AID 720542;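 also: 0% = vehicle wells and -100% = peptide control; nearly all actives have a fitted effect of over 45% in size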
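AMA1 (3D7) with his tag at 25 nM final met compounds first, then biotinylated RON2 peptide at 25 nM; detection used donor plus acceptor beads, 10 µg/mL apiece, read by AlphaScreen after 30 min at room temperature.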
NS1 inh = inhibitors of influenza NS1 protein function | Potency, µM (titrated, usually from 46.1 µM), for the others: at the top dose activity, positive = more growth | 270,000 compounds, 0.4% hits; calls by dose curve; also: actives are rising curves; nearly all actives have a fitted effect of over 50% in size
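OD600 was taken as the measure of yeast growth restored by compound in an NS1-expressing S. cerevisiae strain. Cells had been washed out of glucose medium and diluted 1:100 into galactose -URA medium, pH 6.0.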
Pf growth 96h = P. falciparum growth inhibition at 96 hour, primary screen for plastid delayed-death inhibitors. P. falciparum luciferase reporter growth, 96 h. 320,000 compounds, 6.9% hits. Potency, µM (titrated, usually from 28.7 µM), without a hit: at the top dose activity change, negative = inhibition, usual class: inhibitors. AID 504834; also: % is scaled to controls: 0 for no effect and ±100 for the full control effect
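Parasite growth measured via integrated firefly luciferase reporter in P. falciparum. Infected erythrocytes at 2% hematocrit, 0.05% parasitemia final were treated 96 hours at 37 C under 5% CO2, and luminescence was read.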
Pf growth 48h = inhibits P. falciparum growth in the first generation, 48 h | P. falciparum luciferase growth in erythrocytes, 48 h | Potency, µM (series often up to 28.7 µM), inactives show at the top dose activity change, negative = inhibition, actives largely listed as inhibitors | 310,000 compounds, 5.9% hits; also: % is scaled to controls: 0 for no effect and ±100 for the full control effect
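Erythrocytes infected with P. falciparum carrying an integrated firefly luciferase reporter (2% hematocrit, 0.1% parasitemia final) were exposed to compounds in RPMI 1640 with 0.5% Albumax at 37 C, 5% CO2. Growth inhibition was scored as reduced luminescence.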
Starred values were filed as active, the others as inactive; ? = inconclusive; nt = no result given; [ ] = another dose, or the depositor's remark. An excerpt weighted towards active compounds, which were near 11% of everything screened. Unless noted, calls follow the shape of the dose curve; as a rule, active = well fitted curve in the direction sought with a large enough effect; inconclusive = small, poorly fitted or top-dose-only effect, or another doubt; inactive = no such curve, though single readings can be large; an effect the other way counts as inactive or inconclusive. Potency is read from the fitted curve at half-maximal effect.

SMILES | Sm TGR inh | AMA1-RON2 inh | NS1 inh | Pf growth 96h | Pf growth 48h
CN1CCN(C(CNS(=O)(=O)c2ccc(Br)cc2)c2ccc3c(c2)OCO3)CC1 (centres undefined) | 4.6% | -26.6% | nt | ? | ?
S=C(NCCc1ccccc1)N1CCN(C(c2ccccc2)c2ccccc2)CC1 | ? | -21.4% | 16.7% | ? | 9.28µM*
N=c1c[n+](N2CCOCC2)[n-]o1 | 22.4µM* | 7.2% | -3.7% | 3.4% | -5.6%
CC(C)(C)CN1CCN(Cc2cc3ccccc3[nH]2)CC1CCO (centres undefined) | -14.6% | 5.1% | 8.7% | 5.22µM* | 12.1%
Fc1ccccc1COc1ccc(Br)cc1CNCc1ccncc1 | -0.5% | 0.5% | -135.9% | 11.7µM* | nt
C=CCNC(=O)CSc1ncc2c(n1)-c1c(csc1SC)CC2 | -16.8% | -4.2% | -4.0% | -13.6% | 0.3%
CCNc1ccc(S(N)(=O)=O)cc1[N+](=O)[O-] | -10.7% | -19.1% | 20.6% | 11.7µM* | -12.0%
Cc1ccc(NC(=O)CN2C(=O)N/C(=C/c3cccn3-c3ccc(C(=O)O)cc3)C2=O)cc1 | ? | -7.4% | ? | 13.6% | 3.1%
COc1ccc(C(=O)N/N=C(\Cc2ncc[nH]2)c2ccccc2)cc1 | -1.1% | 46.4% | 4.5% | ? | 3.29µM*
CC(NS(=O)(=O)c1ccc(OCC(=O)Nc2cccc([N+](=O)[O-])c2)cc1)c1ccccc1 (centres undefined) | -1.0% | -10.3% | 18.0% | -33.9% | 10.4µM*
CC(C)(C)n1nnnc1C(c1ccccc1F)N(Cc1ccco1)CC1CCCO1 (centres undefined) | ? | -4.5% | -30.0% | -18.2% | 13.1µM*
CC1=CC(C)(C)Nc2ccc(OC(=O)CN3C(=O)CCC3=O)cc21 | 0.0% | -3.4% | -0.3% | nt | 10.4µM*
O=S(=O)(Cc1cc(NCc2ccccc2)nc(-c2ccccn2)n1)c1ccccc1 | 30.0% | 54.9% | nt | 8.28µM* | ?
O=C(CCNS(=O)(=O)c1ccc2[nH]c(=O)oc2c1)Nc1ccccc1 | -0.5% | 2.9% | 17.1% | 4.2% | 15.1%
COc1ccc(S(=O)(=O)N2CCN(C(=O)COc3ccccc3)CC2)cc1 | 6.5% | -2.5% | -1.8% | 7.38µM* | -12.3%
CCCN(CCC)C(=O)Cc1coc2ccc3ccccc3c12 | 0.4% | 6.9% | -6.3% | nt | 11.7µM*
Cc1cc(-n2c(C)cc(C(=O)CN3C(=O)NC4(CCCCCC4)C3=O)c2C)no1 | 11.5% | -4.3% | 0.7% | -14.9% | 11.7µM*
Cc1ccc(CNC(=O)C2CCN(S(=O)(=O)Cc3ccccc3)CC2)cc1 | 3.1% | nt | nt | nt | nt
Cc1ccc(S(=O)(=O)N2C[C@H]3C(=O)C[C@@H](c4ccccc4)N(S(=O)(=O)c4cccc(C)c4)[C@H]3C[C@H]2c2ccccc2)cc1 | nt | 12.6% | nt | nt | nt
NS(=O)(=O)c1cccc(NC(=O)CCSc2ccc(Cl)cc2)c1 | 17.8µM* | 3.7% | 28.7% | 7.3% | 6.1%
CS(=O)(=O)N1Cc2cc(C(=O)NCC3CC3)nc(-c3cccc(-c4cccnc4)c3)c2[C@@H]1CCO | nt | 10.1% | nt | nt | nt
Cn1cc([C@@H]2C[C@H]3CN(Cc4cccc(Cl)c4)C(=O)[C@]34CCCN24)c2ccccc21 | -20.3% | -15.0% | 7.5% | ? | 11.7µM*
Cc1cc(NC(=O)c2cc(C(C)C)on2)nn1Cc1ccc(Cl)cc1 | -2.0% | 9.8% | -48.6% | 9.28µM* | nt
O=C(NCc1ccco1)c1ccc(S(=O)(=O)N2CCCCCC2)cc1 | -5.8% | 3.4% | nt | 10.4µM* | 8.28µM*
Cc1ccc2c(c1)c1c3n2CCN(CC(N)=O)C3CCC1 (centres undefined) | -7.8% | -5.5% | 23.8% | -4.8% | 13.1µM*
SMILES | Sm TGR inh | AMA1-RON2 inh | NS1 inh | Pf growth 96h | Pf growth 48h
C=CCOC(=O)C(C#N)c1nc2ccccc2nc1N1CCN(c2ccccc2OCC)CC1 (centres undefined) | -6.7% | -23.1% | 8.6% | 9.28µM* | 9.28µM*
Cc1ccc(S(=O)(=O)NCC(C)NS(=O)(=O)c2ccc(C)cc2)cc1 (centres undefined) | -1.9% | 13.0% | -1.4%[9.22 µM] | 2.5% | 4.1%
C[C@@H]1CN([C@H](C)CO)C(=O)c2cccc(NS(=O)(=O)c3ccccc3)c2O[C@H]1CN(C)C | nt | -4.9% | nt | nt | nt
CSc1ccc(CCNC(=O)c2c(C)oc3ncn(C)c(=O)c23)cc1 | -2.6% | nt | nt | nt | nt
COc1ccc(S(=O)(=O)N2CCC(C(=O)Nc3cccc(C(C)=O)c3)CC2)cc1 | -1.9% | 6.9% | -12.0% | ? | 11.7µM*
COC(=O)c1cc(C(=O)OCC(=O)NNC(=O)c2cccs2)cc([N+](=O)[O-])c1 | 6.0% | 80.1% | nt | 27.2% | ?
CC1(C)OC(=O)C2=C(C[C@@H](C3CCCC3)O[C@H]2c2ccc(Cl)cc2)O1 | nt | -10.7% | nt | nt | nt
C=CCc1cccc(CNc2ccc(S(=O)(=O)Nc3nccnc3OC)cc2)c1O | 1.1% | -8.3% | -5.7% | ? | 19.4%
CCCN(Cc1nnc(-c2ccccc2Cl)o1)C(=O)c1cc(S(=O)(=O)N2CCOCC2)ccc1F | 3.3% | 14.2% | nt | ? | ?
O=S(=O)(c1ccc(Oc2ccc(S(=O)(=O)N3CCOCC3)cc2)cc1)N1CCOCC1 | -0.1% | -1.4% | 1.6% | ? | -12.2%
CCc1ccccc1NC(=O)CSc1nnc([C@@H](N)Cc2c[nH]c3ccccc23)o1 | 3.7% | 59.1% | ? | ? | -23.3%
CC(C)CC(=O)Nc1nnc(S(=O)(=O)N(C)Cc2ccc(Cl)cc2)s1 | 2.7% | nt | nt | nt | nt
Cc1c(O)c2c3c(cccc3c1O)C(=O)N(c1ccccc1)C2=O | -5.9% | 0.9% | -22.8% | 10.4µM* | ?
CCO[C@H]1OC(C(=O)N2CCN(Cc3ccc4c(c3)OCO4)CC2)=C[C@@H](c2ccccc2)[C@@H]1CCCO | 0.0% | 0.5% | -5.4% | ? | ?
CN1CCN(Cc2c(O)ccc3cc(Br)ccc23)CC1 | 3.55µM* | -2.6% | nt | ? | -12.6%
O=C(CC1N=C2c3ccccc3N=C(SCc3cccc(Cl)c3)N2C1=O)NCCc1ccccc1 (centres undefined) | 0.7% | nt | nt | nt | nt
Cc1nc(N2CCN(C)CC2)c2sc(=S)n(C)c2n1 | 0.5% | 12.9% | -4.2% | 9.28µM* | nt
COc1cc(OC)c(OC)cc1CNC(=O)c1cc(=O)[nH]c2ccccc12 | 5.4% | 2.5% | -0.8% | 0.4% | 4.0%
CCOc1ccc2nc(N3CCCC(C(=O)NCc4ccc(C)cc4)C3)sc2c1 (centres undefined) | 1.8% | nt | nt | nt | nt
CC1=C(C(=O)Nc2ccccc2)C(c2ccc(C)o2)n2c(s/c(=C\c3ccco3)c2=O)=N1 (centres undefined) | ? | -17.0% | 24.6% | ? | 13.1µM*
Cc1ccc(/C=C/C(=O)O)cc1S(=O)(=O)NCc1cccnc1 | 22.4µM* | 0.0% | 1.7% | 18.6% | 6.6%
COc1ccc(CCC(=O)N2CCN(S(=O)(=O)c3ccc(OC(F)(F)F)cc3)CC2)cc1 | 0.5% | -2.9%[11.6 µM] | nt | 11.7µM* | 9.28µM*
Cn1cc(C(=O)NCc2ccccc2Cl)c(=O)c2cc(S(=O)(=O)N3CCCCCC3)ccc21 | 4.4% | nt | nt | nt | nt
